“And” between values parts separate entries of the source, which are not always exact repeats. Equal values may be shown once. Some compounds were tested as several samples or in several runs, with calls that do not always agree. The source made the active and inactive calls. A call without a number means that no potency is given here. Unless noted, calls come from the whole dose curve; as a rule, active = well fitted curve in the direction sought with a large enough effect in the repeat runs; inconclusive = weak or mixed curves; inactive = no such curve, though single readings can be large; an effect the other way counts as inactive or inconclusive.
Key:
[1] = qHTS assay to identify small molecule antagonists of the glucocorticoid receptor (GR) signaling pathway - cell viability counter screen (AID 720693); note: nearly all actives have a fitted effect of over 55% in size; note: potency is the fitted concentration of half-maximal effect
[2] = qHTS assay for identifying genotoxic compounds that show differential cytotoxicity against isogenic chicken DT40 cell lines with known DNA damage response pathways - wild type cell line (AID 743012); note: nearly all actives have a fitted effect of over 60% in size; note: potency is the fitted concentration of half-maximal effect
Procedure, shortened: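 Using parental DT40 (300 cells/well), compounds delivered in DMSO incubate 40 h at 37 C/5% CO2. CellTiter-Glo reagent then stands 30 min at room temperature, and luminescence gives cell viability.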

[3] = qHTS assay for identifying genotoxic compounds that show differential cytotoxicity against isogenic chicken DT40 cell lines with known DNA damage response pathways - Rev3 mutant cell line (AID 743014); note: nearly all actives have a fitted effect of over 55% in size; note: potency is the fitted concentration of half-maximal effect
[4] = qHTS assay for identifying genotoxic compounds that show differential cytotoxicity against isogenic chicken DT40 cell lines with known DNA damage response pathways - Rad54/Ku70 mutant cell line (AID 743015); note: nearly all actives have a fitted effect of over 60% in size; note: potency is the fitted concentration of half-maximal effect
[5] = qHTS assay to identify small molecule antagonists of the androgen receptor (AR) signaling pathway - cell viability counter screen (AID 743033; note: nearly all actives have a fitted effect of over 45% in size; note: potency is the fitted concentration of half-maximal effect)
[6] = biological target: Androgen receptor (Homo sapiens) (UniProt P10275); experiment: qHTS assay to identify small molecule antagonists of the androgen receptor (AR) signaling pathway (AID 743035; active = well fitted inhibition curve with a large enough effect in the signal ratio in the repeat runs, not every such curve was filed as active; inconclusive = weak or mixed curves, or effect the other way; inactive = no such curve, though single readings can be large or run the other way; the % refers to the signal ratio)
Chain of Androgen receptor (Homo sapiens) (P10275 whole entry, looked up): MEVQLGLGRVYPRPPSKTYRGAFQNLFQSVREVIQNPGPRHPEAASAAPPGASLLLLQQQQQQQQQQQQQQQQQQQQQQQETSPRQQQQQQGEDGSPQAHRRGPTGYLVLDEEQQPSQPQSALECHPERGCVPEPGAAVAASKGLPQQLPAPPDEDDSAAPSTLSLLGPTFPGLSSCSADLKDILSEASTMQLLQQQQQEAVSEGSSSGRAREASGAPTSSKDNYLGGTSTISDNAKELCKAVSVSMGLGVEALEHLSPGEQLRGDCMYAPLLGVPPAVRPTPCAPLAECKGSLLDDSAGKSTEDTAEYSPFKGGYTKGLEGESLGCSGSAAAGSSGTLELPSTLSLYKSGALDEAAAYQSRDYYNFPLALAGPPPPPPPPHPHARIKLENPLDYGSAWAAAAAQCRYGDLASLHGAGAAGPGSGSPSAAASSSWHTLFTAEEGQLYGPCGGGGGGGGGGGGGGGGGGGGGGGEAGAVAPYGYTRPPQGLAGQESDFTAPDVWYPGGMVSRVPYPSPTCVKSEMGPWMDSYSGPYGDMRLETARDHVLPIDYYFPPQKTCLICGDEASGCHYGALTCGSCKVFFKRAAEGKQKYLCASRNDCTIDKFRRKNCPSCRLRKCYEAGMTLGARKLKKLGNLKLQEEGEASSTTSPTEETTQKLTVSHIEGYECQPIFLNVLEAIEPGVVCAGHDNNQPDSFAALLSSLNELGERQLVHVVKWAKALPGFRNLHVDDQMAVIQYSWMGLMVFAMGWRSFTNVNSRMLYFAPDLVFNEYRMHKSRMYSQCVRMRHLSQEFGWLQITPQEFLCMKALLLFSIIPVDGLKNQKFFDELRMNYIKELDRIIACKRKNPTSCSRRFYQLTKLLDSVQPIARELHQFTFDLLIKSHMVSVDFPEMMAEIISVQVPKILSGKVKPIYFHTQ
Procedure, shortened: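 Using qHTS, AR-UAS-bla GripTite HEK293 cells received compound, then R1881, and were cultured 16 h at 37C/5% CO2 before a 2 h room-temperature LiveBLAzer B/G FRET substrate step and fluorescence measurement.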

[7] = biological target: Androgen receptor (Homo sapiens) (UniProt P10275); experiment: qHTS assay to identify small molecule agonists of the androgen receptor (AR) signaling pathway (AID 743036; active = well fitted activation curve with a large enough effect in the signal ratio in the repeat runs, with a control signal flat, not every such curve was filed as active; inconclusive = weak or mixed curves, or effect the other way; inactive = no such curve, though single readings can be large or run the other way; the % refers to the signal ratio)
Procedure, shortened: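 AR-UAS-bla HEK293 cells, plated 4 h before dosing, were treated with compound for 16 h at 37C. beta-Lactamase reporter read after 2 h with LiveBLAzer B/G FRET substrate at room temperature.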

[8] = biological target: Androgen receptor (Homo sapiens) (UniProt P10275); experiment: qHTS assay to identify small molecule agonists of the androgen receptor (AR) signaling pathway using the MDA cell line (AID 743040; note: nearly all actives have a fitted effect of over 20% in size)
Procedure, shortened: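 MDA-kb2 breast carcinoma cells carrying MMTV-luciferase (responsive to AR and GR), plated 5 h then treated 16 h with compounds at 37C, 0% CO2. Read-out was ONE-Glo luminescence after 30 min at room temperature.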

[9] = qHTS assay to identify small molecule antagonists of the androgen receptor (AR) signaling pathway using the MDA cell line - cell viability counter screen (AID 743041; note: nearly all actives have a fitted effect of over 45% in size; note: potency is the fitted concentration of half-maximal effect)
Procedure, shortened: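 MDA-kb2 AR-luc cells (MMTV-luciferase, AR/GR responsive) treated with compounds plus R1881 agonist for 16 h at 37C. CellTiter-Fluor added at 15.5 h; fluorescence read after 30 min in the same wells.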

[10] = biological target: Androgen receptor (Homo sapiens) (UniProt P10275); experiment: qHTS assay to identify small molecule antagonists of the androgen receptor (AR) signaling pathway using the MDA cell line (AID 743042; note: nearly all actives have a fitted effect of over 55% in size)
Procedure, shortened: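 MDA-kb2 breast carcinoma cells carrying MMTV-luciferase (AR/GR responsive) were co-treated with compounds and the agonist R1881 for 16 h at 37C. Inhibition read as ONE-Glo luminescence; CellTiter-Fluor fluorescence measured in parallel for cytotoxicity.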

[11] = qHTS assay to identify small molecule antagonists of the thyroid receptor (TR) signaling pathway - cell viability counter screen (AID 743064); note: nearly all actives have a fitted effect of over 50% in size; note: potency is the fitted concentration of half-maximal effect
Procedure, shortened: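 GH3.TRE-Luc rat pituitary cells dosed after 4 hr plating, co-stimulated with T3 at 1 nM final, incubated 23.5 h at 37 C. Viability measured in the same wells by CellTiter-Fluor fluorescence after 30 min further at 37 C.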

[12] = qHTS assay to identify small molecule antagonists of the thyroid receptor (TR) signaling pathway (AID 743065); note: nearly all actives have a fitted effect of over 55% in size; note: potency is the fitted concentration of half-maximal effect
Procedure, shortened: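 GH3.TRE-Luc rat pituitary cells (two TREs driving luciferase) were dosed with compound, then stimulated with 1 nM T3 (final) for 23.5 h at 37 C. ONE-Glo luminescence was the read-out, with CellTiter-Fluor fluorescence as the cytotoxicity counter-screen.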

[13] = tested on: thyroid hormone receptor (rat, GH3 cells); experiment: qHTS assay to identify small molecule agonists of the thyroid receptor (TR) signaling pathway (AID 743066; calls by dose curve)
[14] = biological target: Estrogen receptor (Homo sapiens) (UniProt P03372); experiment: qHTS assay to identify small molecule antagonists of the estrogen receptor alpha (ER-alpha) signaling pathway (AID 743069; active = well fitted curve in the direction sought with a large enough effect in the signal ratio in the repeat runs, not every such curve was filed as active; inconclusive = weak or mixed curves, or effect the other way; inactive = no such curve, though single readings can be large or run the other way; the % refers to the signal ratio; note: potency is the fitted concentration of half-maximal effect)
Chain of Estrogen receptor (Homo sapiens) (P03372 whole entry, looked up): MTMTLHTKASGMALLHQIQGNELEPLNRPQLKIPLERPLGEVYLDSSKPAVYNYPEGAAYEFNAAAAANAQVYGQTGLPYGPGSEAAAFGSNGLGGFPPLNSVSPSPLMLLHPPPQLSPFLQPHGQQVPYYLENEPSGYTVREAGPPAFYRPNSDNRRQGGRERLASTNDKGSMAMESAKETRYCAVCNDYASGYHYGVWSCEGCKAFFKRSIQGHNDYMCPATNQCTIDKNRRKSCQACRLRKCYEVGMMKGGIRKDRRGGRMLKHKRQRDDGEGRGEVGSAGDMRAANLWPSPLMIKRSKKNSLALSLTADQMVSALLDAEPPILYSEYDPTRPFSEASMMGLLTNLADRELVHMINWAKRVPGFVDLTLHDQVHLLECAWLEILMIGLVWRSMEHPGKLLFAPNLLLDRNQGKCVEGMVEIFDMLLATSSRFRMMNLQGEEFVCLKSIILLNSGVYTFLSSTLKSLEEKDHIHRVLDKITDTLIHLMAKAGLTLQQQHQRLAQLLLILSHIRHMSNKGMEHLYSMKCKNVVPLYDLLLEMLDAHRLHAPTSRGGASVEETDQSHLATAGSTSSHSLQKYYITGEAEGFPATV
Procedure, shortened: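 HEK293 ER-alpha-UAS-bla GripTite cells, held overnight in 2% charcoal-stripped FBS, 5,000 cells/well, preincubated 4 h, then compound plus 17beta-estradiol for 18 h at 37C. Beta-lactamase read by LiveBLAzer B/G FRET substrate, 2 h at room temperature.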

[15] = qHTS assay to identify small molecule antagonists of the estrogen receptor alpha (ER-alpha) signaling pathway - cell viability counter screen (AID 743074; calls by dose curve;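 note: HEK293 cells carrying ER-alpha-UAS-bla reporter stimulated with 17beta-estradiol; nearly all actives have a fitted effect of over 45% in size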)
[16] = biological target: Estrogen receptor (Homo sapiens) (UniProt P03372); experiment: qHTS assay to identify small molecule agonists of the estrogen receptor alpha (ER-alpha) signaling pathway (AID 743075; calls by dose curve)
[17] = biological target: Estrogen receptor (Homo sapiens) (UniProt P03372); experiment: qHTS assay to identify small molecule agonists of the estrogen receptor alpha (ER-alpha) signaling pathway using the BG1 cell line (AID 743079); note: nearly all actives have a fitted effect of over 20% in size; note: potency is the fitted concentration of half-maximal effect
[18] = qHTS assay to identify small molecule antagonists of the estrogen receptor alpha (ER-alpha) signaling pathway using the BG1 cell line - cell viability counter screen (AID 743081);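 note: compound given together with 17beta-estradiol as the ER stimulus; nearly all actives have a fitted effect of over 45% in size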; note: potency is the fitted concentration of half-maximal effect
[19] = biological target: Aromatase (Homo sapiens) (UniProt P11511); experiment: qHTS assay to identify aromatase inhibitors (AID 743083); note: nearly all actives have a fitted effect of over 55% in size; note: potency is the fitted concentration of half-maximal effect
Chain of Aromatase (Homo sapiens) (P11511 whole entry, looked up): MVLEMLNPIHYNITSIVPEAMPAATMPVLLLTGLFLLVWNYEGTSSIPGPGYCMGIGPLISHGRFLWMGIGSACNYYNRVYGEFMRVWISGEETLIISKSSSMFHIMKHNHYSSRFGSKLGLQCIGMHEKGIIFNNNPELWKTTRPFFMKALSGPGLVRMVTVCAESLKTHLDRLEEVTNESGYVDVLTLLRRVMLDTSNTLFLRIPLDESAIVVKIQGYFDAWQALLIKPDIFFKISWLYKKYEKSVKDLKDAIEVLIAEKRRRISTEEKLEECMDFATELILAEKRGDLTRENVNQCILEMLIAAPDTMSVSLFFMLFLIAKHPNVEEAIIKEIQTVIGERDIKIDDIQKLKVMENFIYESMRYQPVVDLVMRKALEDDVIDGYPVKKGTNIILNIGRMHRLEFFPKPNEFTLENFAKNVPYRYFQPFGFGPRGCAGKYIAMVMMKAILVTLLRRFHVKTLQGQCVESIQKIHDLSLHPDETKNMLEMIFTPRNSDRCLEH

[20] = qHTS assay to identify small molecule antagonists of the estrogen receptor alpha (ER-alpha) signaling pathway using the BG1 cell line (AID 743080; calls by dose curve;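 note: BG1 cells stimulated with 17beta-estradiol alongside compound; series mostly up to about 70 µM; nearly all actives have a fitted effect of over 25% in size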)
Procedure, shortened: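 Luminescence from a 4×ERE-luciferase reporter in BG1-Luc-4E2 cells served as read-out. Cells, pre-cultured 5 days in stripped-serum phenol-red-free medium, were exposed to compound with 17beta-estradiol co-stimulation for 21.5 h at 37 C.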

Row | Structure (SMILES) | Potency [1] | Potency [2] | Potency [3] | Potency [4] | Potency [5] | Potency [6] | outcome [7] | Potency [8] | Potency [9] | Potency [10] | Potency [11] | Potency [12] | Potency [13] | Potency [14] | Potency [15] | Potency [16] | Potency [17] | Potency [18] | Potency [19] | Potency [20]
1 | CC(=O)NC1CCSC1=O (centres undefined) | inactive | inactive | inactive | inactive | inactive | inactive | inactive | inactive | inactive | inactive | inactive | inactive | inactive | inactive | inactive | inactive | inactive | inactive | inactive | 
2 | CCCCCCC#N | inactive | inactive | inactive | inactive | inactive |  |  |  | inactive |  | inactive | inactive | inactive | inactive | inactive | inactive | inactive | inactive | inactive | inactive
3 | O=Cc1ccc2c(c1)OCO2 | inactive | inactive | inactive | inactive | inactive |  |  |  | inactive |  | inactive | inactive | inactive |  | inactive |  |  | inactive | inactive | 
4 | Nc1nc(N)nc(N)n1 | inactive | inactive | inactive | inactive | inactive |  |  |  | inactive |  | inactive | inactive | inactive |  | inactive |  |  | inactive | inactive | 
5 | CC[C@H]1C[C@H]2[C@@H]3CCC4=CC(=O)CC[C@@H]4[C@H]3CC[C@]2(C)[C@H]1O | inactive | 16.8 µM (active) | 29.8 µM (active) | 21.1 µM (active) | inactive |  |  |  | inactive |  | inactive | 21.1 µM (active) | inactive |  |  | inactive | 10.6 µM (active) |  | inactive | 
6 | O=C(NC(=O)c1c(F)cccc1F)Nc1ccc(OC(F)(F)C(F)OC(F)(F)F)c(Cl)c1 (centres undefined) | inactive | 6.68 µM (active) | 4.22 µM (active) | 1.06 µM (active) | inactive |  |  |  | inactive |  | inactive | inactive | inactive |  | inactive |  | inactive | inactive | inactive | inactive
7 | CC(C)(C)c1cc([N+](=O)[O-])cc([N+](=O)[O-])c1O | 1.09 µM (active) | 19.3 µM (active) | 21.6 µM (active) | 19.3 µM (active) | 13.8 µM (active) |  |  |  | 24.3 µM (active) |  | 8.61 µM (active) | 3.43 µM (active) |  |  |  |  |  | 21.6 µM (active) | 15.3 µM (active) | 
8 | Cl/C=C\Cl | inactive | inactive | inactive | inactive | inactive |  |  |  | inactive |  | inactive |  | inactive | inactive | inactive | inactive | inactive | inactive | inactive | 
9 | O=C1CN=C(c2ccccc2)c2cc(Cl)ccc2N1CC1CC1 | inactive | 18.8 µM (active) | 29.8 µM (active) and 64.2 µM (active) | 26.6 µM (active) | inactive |  |  |  | inactive |  | inactive | 21.1 µM (active) and 51 µM (active) | inactive |  | inactive |  |  | inactive | inactive | 
10 | C(=NC1CCCCC1)=NC1CCCCC1 | inactive | inactive and 15.4 µM (active) | inactive and 21.7 µM (active) | inactive and 3.06 µM (active) | inactive |  |  |  | inactive |  | inactive and 27.3 µM (active) |  | inactive | inactive and 3.89 µM [inconclusive] (active) | inactive | inactive | 13.8 µM (active) and inactive |  | inactive and 1.37 µM (active) | 
11 | C=COC(C)=O | inactive | inactive | inactive | inactive | inactive |  |  |  | inactive |  | inactive | inactive | inactive |  | inactive |  |  | inactive | inactive | 
12 | COc1nn(C(=O)NS(=O)(=O)c2ccccc2OC(F)(F)F)c(=O)n1C | inactive | inactive | inactive | inactive | inactive |  |  |  | inactive |  | inactive | inactive | inactive |  | inactive |  |  | inactive | inactive | 
13 | C=CCN1CC[C@]23c4c5ccc(O)c4O[C@H]2C(=O)CC[C@@]3(O)[C@H]1C5 | inactive | inactive | inactive | inactive | inactive |  |  |  | inactive |  | inactive | inactive | inactive |  | inactive |  |  | inactive | inactive | 
14 | CCOc1ccc(C(C)(C)COCc2cccc(Oc3ccccc3)c2)cc1 | inactive | inactive | inactive | inactive | inactive |  |  |  | inactive |  | inactive |  | inactive | inactive | inactive | inactive | inactive | inactive | inactive | inactive
15 | NCC(CC(=O)O)c1ccc(Cl)cc1 (centres undefined) | inactive | inactive | inactive | inactive | inactive |  |  |  | inactive |  | inactive | inactive | inactive |  | inactive |  |  | inactive | inactive | 
16 | CCCCOC(=O)c1ccccc1C(=O)OCc1ccccc1 | inactive | inactive and 48.6 µM (active) | inactive | 51.4 µM (active) | inactive |  |  |  | inactive |  | inactive | inactive | inactive |  | inactive |  |  | inactive | inactive | 
17 | Clc1cc(Cl)c(Cl)c(Cl)c1 | inactive | inactive | inactive | inactive | inactive |  |  |  | inactive |  | inactive | inactive | inactive | inactive | inactive | inactive |  | inactive | inactive | inactive
18 | COC(=O)C(Br)CBr (centres undefined) | inactive | inactive | inactive | inactive | inactive |  |  |  | inactive |  | inactive | inactive |  | inactive | inactive | inactive | inactive | inactive | inactive | inactive

From PubChem BioAssay (Tox21)
